# Laboratory results reported in a collection of fitness landscapes (doi:10.1126/science.1257360).
# Whole data set: some 140,000 sequences, median “enrichment ratio after two sorts for PhoP signalling” near 0, cut for the highest 2% near 11. Many of the other results were omitted from the sample, so the highest values are more common in it than they were.
# B1: PhoQ; a variant is named by its letters at X, in order, P23837 (parent)
# chain: MKKLLRLFFPLSLRVRFLLATAAVVLVLSLAYGMVALIGYSVSFDKTTFRLLRGESNLFYTLAKWENNKLHVELPENIDKQSPTMTLIYDENGQLLWAQRDVPWLMKMIQPDWLKSNGFHEIEADVNDTSLLLSGDHSIQQQLQEVREDDDDAEMTHSVAVNVYPATSRMPKLTIVVVDTIPVELKSSYMVWSWFIYVLSANLLLVIPLLWVAAWWSLRPIEALAKEVRELEEHNRELLNPATTRELTSLVRNLNRLLKSERERYDKYRTTLTDLTHSLKTPLXXLQXXLRSLRSEKMSVSDAEPVMLEQISRISQQIGYYLHRASMRGGTLLSRELHPVAPLLDNLTSALNKVYQRKGVNISLDISPEISFVGEQNDFVEVMGNVLDNACKYCLEFVEISARQTDEHLYIVVEDDGPGIPLSKREVIFDRGQRVDTLRPGQGVGLAVAREITEQYEGKIVAGESMLGGARMEVIFGRQHSAPKDE
# Variants of: B1
# Assay: enrichment ratio after two sorts for PhoP signalling (ratio (wild type AVST 3.29)); higher = more functional
# Conditions: with PhoP (E. coli)
row,Variant,enrichment ratio
1,FKNI,≤ 0.25
2,NEDI,≤ 0.25
3,NKAR,≤ 0.25
4,FVHD,≤ 0.25
5,WDYC,≤ 0.25
6,AMIE,≤ 0.25
7,AITE,≤ 0.25
8,AMTE,15.1
9,AMPE,≤ 0.25
10,AMCI,14.1
11,AMNL,3.05
12,AMCE,67.3
13,AMCL,15.7
14,AMCS,5.27
15,NMCL,≤ 0.25
16,AKTE,≤ 0.25
17,AMCK,≤ 0.25
18,PGVP,≤ 0.25
19,HSSS,≤ 0.25
20,DNCF,≤ 0.25
21,HRPL,≤ 0.25
22,NSCR,≤ 0.25
23,ILKS,≤ 0.25
24,APIM,≤ 0.25
25,QGSM,9.07
26,AMPA,≤ 0.25

row,Variant,enrichment ratio
1,AMPI,0.985
2,AMCA,19.4
3,MMHC,≤ 0.25
4,GDLT,≤ 0.25
5,GDNT,≤ 0.25
6,GDIT,14
7,NQIQ,≤ 0.25
8,GDIQ,17.5
9,GDHQ,≤ 0.25
10,GQIQ,14.9
11,GNIQ,9.19
12,GDHP,1.16
13,VNKQ,≤ 0.25
14,GRCH,≤ 0.25
15,YDLC,≤ 0.25
16,IFMM,≤ 0.25
17,HGLM,16.4
18,HFLM,≤ 0.25
19,HRLM,≤ 0.25
20,CFLM,≤ 0.25
21,NGLM,13.2
22,SGFM,5.94
23,RGLM,≤ 0.25
24,SGFA,≤ 0.25
25,SGLM,17.9
26,GGLM,2.85

row,Variant,enrichment ratio
1,TGLM,26.9
2,AGLM,6.12
3,RWIP,≤ 0.25
4,VHKL,≤ 0.25
5,MHLQ,≤ 0.25
6,DMYA,≤ 0.25
7,SEHG,≤ 0.25
8,VTGQ,≤ 0.25
9,YERP,≤ 0.25
10,RWVH,≤ 0.25
11,EIKR,≤ 0.25
12,WPFI,≤ 0.25
13,MTAY,4.94
14,IGLM,14
15,IGFA,≤ 0.25
16,IGLA,≤ 0.25
17,QFWE,≤ 0.25
18,ANCA,44.6
19,AKSE,≤ 0.25
20,ANHV,≤ 0.25
21,ANCE,56
22,ADSE,≤ 0.25
23,AGID,≤ 0.25
24,ANSE,11.5
